# Entries with a potency or affinity are not part of this list. Activity calls are given as the source filed them. The rule behind the calls is not given here.
# Assay: cytotoxicity in HEK293 cells, dose response, cytotoxicity control, cell-based, plate reader, cherry-pick (AID 651899);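 note: cells exposed to compound for 48 hours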
# Conditions: series mostly up to 26 µM; activity change, negative = cytotoxicity: at the top concentration
row,SMILES,"activity change, negative = cytotoxicity"
1,Cc1nc(-c2cccnc2)sc1C(=O)Nc1cccc(C(F)(F)F)c1,-8.29% (inactive)
2,C/C=C/c1ccc2c(c1)O[C@@H](CN(C)C(=O)Nc1ccccc1)[C@H](C)CN([C@H](C)CO)S2(=O)=O,-9.85% (inactive)
3,O=C(Nc1ccc2c(c1)[C@H]1C[C@@H](CC(=O)N3CCc4ccccc4C3)O[C@@H](CO)[C@H]1O2)c1cccnc1,-13.1% [at 12 µM] (inactive)

# — PubChem BioAssay AID651899 (Broad Institute, 2012)
